# Assay results taken from PubChem BioAssay (NCI).
# The panel holds about 79,000 compounds, 15% with a hit somewhere; the sample as a whole holds those more often. Unmarked numbers belong to inactive results. The source made the active and inactive calls. Cut-off read from the data, not from the text of the source: active = growth inhibition above about 70%; inactive = the rest.
# Experiments:
# [1] = NCI Yeast Anticancer Drug Screen. Data for the mlh1 rad18 strain (AID 175); conditions: S. cerevisiae mlh1 rad18 strain growth inhibition, hits give high values
# Method in brief: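 Yeast w/ defined DNA-repair lesions; compound exposure; growth vs vehicle controls → % inhibition.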
# [2] = NCI Yeast Anticancer Drug Screen. Data for the rad18 strain (AID 177); conditions: S. cerevisiae rad18 mutant growth inhibition, hits give high values
# Method in brief: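 Readout: growth inhibition vs vehicle controls. Cells: genetically altered yeast strain, DNA repair defect.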
# [3] = NCI Yeast Anticancer Drug Screen. Data for the rad52 strain (AID 147);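 note: 0% = growth of vehicle-treated control cultures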; conditions: S. cerevisiae rad52 mutant growth inhibition, hits give high values
# Method in brief: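 Read-out: growth inhibition versus vehicle-treated controls. Cells were a DNA repair-deficient yeast strain treated with compounds.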
# [4] = NCI Yeast Anticancer Drug Screen. Data for the rad50EPP+ strain (AID 151);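 note: 0% = growth of vehicle-treated control cultures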; conditions: S. cerevisiae rad50 mutant strain, hits give high values
# Method in brief: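 Growth inhibition read against vehicle controls in rad50EPP+ yeast, a strain altered in DNA damage repair, after compound exposure.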
# [5] = NCI Yeast Anticancer Drug Screen. Data for the mgt1 strain (AID 153); conditions: S. cerevisiae mgt1 mutant growth inhibition, hits give high values
# Method in brief: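 mgt1 yeast grown with test compound; read-out is growth inhibition versus vehicle-treated cultures.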
# [6] = NCI Yeast Anticancer Drug Screen. Data for the rad50 strain (AID 155);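 note: 0% = growth of vehicle-only cultures of the same strain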; conditions: S. cerevisiae rad50 strain growth inhibition, hits give high values
# Method in brief: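 Cells are treated with compound, grown, and their growth is then scored against vehicle-only cultures of the same repair-deficient yeast strain.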
# [7] = NCI Yeast Anticancer Drug Screen. Data for the mec2-1 strain (AID 157); conditions: S. cerevisiae mec2-1 strain, hits give high values
# Method in brief: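 Yeast mec2-1 mutant treated with compound. Readout: growth inhibition vs vehicle controls.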
# [8] = NCI Yeast Anticancer Drug Screen. Data for the rad14 strain (AID 159);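 note: 0% = growth of vehicle-treated control cultures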; conditions: S. cerevisiae rad14 strain growth inhibition, hits give high values
# Method in brief: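 Readout: yeast growth inhibition, referenced to vehicle-only cultures. Strain bears a defined alteration in DNA damage repair.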
# [9] = NCI Yeast Anticancer Drug Screen. Data for the sgs1 mgt1 strain (AID 161);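 note: 0% = growth of cultures given vehicle only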; conditions: S. cerevisiae sgs1 mgt1 strain, hits give high values
# Method in brief: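 Test agents were incubated with a DNA-repair-mutant yeast strain. Growth was then read and compared against vehicle-treated controls.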
# [10] = NCI Yeast Anticancer Drug Screen. Data for the CLN2oe strain (AID 163);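 note: 0% = growth of vehicle-only control cultures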; conditions: S. cerevisiae CLN2oe strain, hits give high values
# Method in brief: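 Read-out: yeast growth inhibition, expressed relative to vehicle-only controls. The strain bears an engineered cell-cycle alteration.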
# [11] = NCI Yeast Anticancer Drug Screen. Data for the cln2 rad14 strain (AID 165);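 note: 0% = growth equal to vehicle treated cultures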; conditions: S. cerevisiae cln2 rad14 strain, hits give high values
# Method in brief: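 cln2 rad14 yeast strain; compound exposure; growth inhibition read vs vehicle controls.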
# [12] = NCI Yeast Anticancer Drug Screen. Data for the bub3 strain (AID 167); conditions: S. cerevisiae bub3 mutant strain, hits give high values
# Method in brief: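 Part of a panel of yeast mutants defective in DNA damage repair or cell cycle regulation. Each strain is grown with compound, and inhibition is calculated relative to solvent-treated cultures.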
# [13] = NCI Yeast Anticancer Drug Screen. Data for the wt2 strain (AID 169);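 note: 0% = growth of vehicle-treated yeast cultures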; conditions: S. cerevisiae wt2 strain growth inhibition, hits give high values
# Method in brief: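 Read-out: growth inhibition versus vehicle-treated control cultures after compound exposure of the yeast strain.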
# [14] = NCI Yeast Anticancer Drug Screen. Data for the mlh1 strain (AID 171);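 note: 0% = growth of vehicle-treated control cultures of the same strain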; conditions: S. cerevisiae mlh1 strain growth inhibition, hits give high values
# Method in brief: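 Read-out: growth inhibition versus vehicle controls. Strain: engineered yeast with a defined DNA repair or cell cycle defect, compound-treated.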
# [15] = NCI Yeast Anticancer Drug Screen. Data for the sgs1 strain (AID 173);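 note: 0% = growth of vehicle-only control cultures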; conditions: S. cerevisiae sgs1 mutant, hits give high values
# Method in brief: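 Read-out: yeast growth inhibition relative to vehicle controls, following compound exposure of a strain with a defined DNA repair/cell cycle alteration.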
# [16] = NCI Yeast Anticancer Drug Screen. Data for the wt1 strain (AID 149);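 note: 0% = growth of vehicle-treated wt1 cultures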; conditions: S. cerevisiae wt1 strain (SPY 50644) growth inhibition, hits give high values
# Method in brief: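 The wt1 strain was treated with compounds, and growth was compared with vehicle-treated cultures to give inhibition.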
# [17] = at 5.0 µM (retest, dose inferred, filed as 0.5)
# [18] = at 50.0 µM (retest, dose inferred, filed as 5.0)
smiles,measurement,setting,value
Cc1cc(O)cc(O)c1N=Nc1ccc([N+](=O)[O-])cc1,growth inhibition,[1]; [17],48%
same,growth inhibition,[1]; [18],99% (active)
same,growth inhibition,[1]; at 50.0 µM,55.8%
same,growth inhibition,[2]; at 1.2 µM,5%
same,growth inhibition,[2]; at 3.7 µM,3%
same,growth inhibition,[2]; at 11.0 µM,8%
same,growth inhibition,[2]; at 33.0 µM,11%
same,growth inhibition,[2]; at 100.0 µM,32%
CCCCCCCCCCCCCCC(C(=O)[O-])[n+]1ccccc1 (centres undefined),growth inhibition,[3]; at 1.2 µM,2%
same,growth inhibition,[3]; at 3.7 µM,2%
same,growth inhibition,[3]; at 11.0 µM,2%
same,growth inhibition,[3]; at 33.0 µM,-1%
same,growth inhibition,[3]; at 100.0 µM,91% (active)
same,growth inhibition,[4]; at 1.2 µM,0%
same,growth inhibition,[4]; at 3.7 µM,4%
same,growth inhibition,[4]; at 11.0 µM,4%
same,growth inhibition,[4]; at 33.0 µM,3%
same,growth inhibition,[4]; at 100.0 µM,39%
same,growth inhibition,[5]; at 1.2 µM,2%
same,growth inhibition,[5]; at 3.7 µM,-4%
same,growth inhibition,[5]; at 11.0 µM,2%
same,growth inhibition,[5]; at 33.0 µM,-2%
same,growth inhibition,[5]; at 100.0 µM,95% (active)
same,growth inhibition,[6]; at 1.2 µM,3%
same,growth inhibition,[6]; at 3.7 µM,9%
same,growth inhibition,[6]; [17],9%
same,growth inhibition,[6]; at 11.0 µM,3%
same,growth inhibition,[6]; at 33.0 µM,4%
same,growth inhibition,[6]; [18],20%
same,growth inhibition,[6]; at 50.0 µM,98.5% (active)
same,growth inhibition,[6]; at 100.0 µM,97% (active)
same,growth inhibition,[7]; at 1.2 µM,3%
same,growth inhibition,[7]; at 3.7 µM,1%
same,growth inhibition,[7]; [17],-2%
same,growth inhibition,[7]; at 11.0 µM,-7%
same,growth inhibition,[7]; at 33.0 µM,-2%
same,growth inhibition,[7]; [18],97% (active)
same,growth inhibition,[7]; at 50.0 µM,99% (active)
same,growth inhibition,[7]; at 100.0 µM,95% (active)
same,growth inhibition,[8]; at 1.2 µM,-2%
same,growth inhibition,[8]; at 3.7 µM,13%
same,growth inhibition,[8]; at 11.0 µM,0%
same,growth inhibition,[8]; at 33.0 µM,2%
same,growth inhibition,[8]; at 100.0 µM,90% (active)
same,growth inhibition,[9]; [17],12%
same,growth inhibition,[9]; [18],45%
same,growth inhibition,[9]; at 50.0 µM,98.8% (active)
same,growth inhibition,[10]; at 1.2 µM,3%
same,growth inhibition,[10]; at 3.7 µM,3%
same,growth inhibition,[10]; at 11.0 µM,3%
same,growth inhibition,[10]; at 33.0 µM,-2%
same,growth inhibition,[10]; at 100.0 µM,26%
same,growth inhibition,[11]; [17],8%
same,growth inhibition,[11]; [18],26%
same,growth inhibition,[11]; at 50.0 µM,95.8% (active)
same,growth inhibition,[12]; at 1.2 µM,2%
same,growth inhibition,[12]; at 3.7 µM,-27%
same,growth inhibition,[12]; [17],5%
same,growth inhibition,[12]; at 11.0 µM,0%
same,growth inhibition,[12]; at 33.0 µM,-8%
same,growth inhibition,[12]; [18],91% (active)
same,growth inhibition,[12]; at 50.0 µM,97.3% (active)
same,growth inhibition,[12]; at 100.0 µM,85% (active)
same,growth inhibition,[13]; at 1.2 µM,0%
same,growth inhibition,[13]; at 3.7 µM,0%
same,growth inhibition,[13]; at 11.0 µM,-1%
same,growth inhibition,[13]; at 33.0 µM,7%
same,growth inhibition,[13]; at 100.0 µM,83% (active)
same,growth inhibition,[14]; at 1.2 µM,0%
same,growth inhibition,[14]; at 3.7 µM,-3%
same,growth inhibition,[14]; at 11.0 µM,-12%
same,growth inhibition,[14]; at 33.0 µM,-18%
same,growth inhibition,[14]; at 100.0 µM,99% (active)
same,growth inhibition,[15]; at 1.2 µM,0%
same,growth inhibition,[15]; at 3.7 µM,-3%
same,growth inhibition,[15]; at 11.0 µM,-2%
same,growth inhibition,[15]; at 33.0 µM,13%
same,growth inhibition,[15]; at 100.0 µM,95% (active)
same,growth inhibition,[1]; [17],-15%
same,growth inhibition,[1]; [18],51%
same,growth inhibition,[1]; at 50.0 µM,98% (active)
same,growth inhibition,[2]; at 1.2 µM,3%
same,growth inhibition,[2]; at 3.7 µM,8%
same,growth inhibition,[2]; at 11.0 µM,24%
same,growth inhibition,[2]; at 33.0 µM,81% (active)
same,growth inhibition,[2]; at 100.0 µM,97% (active)
O=[N+]([O-])CC(SCc1ccccc1)c1ccc2c(c1)OCO2 (centres undefined),growth inhibition,[16]; at 1.2 µM,23%
same,growth inhibition,[16]; at 3.7 µM,36%
same,growth inhibition,[16]; at 11.0 µM,70% (active)
same,growth inhibition,[16]; at 33.0 µM,98% (active)
same,growth inhibition,[16]; at 100.0 µM,98% (active)
same,growth inhibition,[4]; at 1.2 µM,44%
same,growth inhibition,[4]; at 3.7 µM,91% (active)
same,growth inhibition,[4]; at 11.0 µM,97% (active)
same,growth inhibition,[4]; at 33.0 µM,98% (active)
same,growth inhibition,[4]; at 100.0 µM,98% (active)
same,growth inhibition,[5]; at 1.2 µM,9%
same,growth inhibition,[5]; at 3.7 µM,3%
same,growth inhibition,[5]; at 11.0 µM,47%
same,growth inhibition,[5]; at 33.0 µM,97% (active)
same,growth inhibition,[5]; at 100.0 µM,97% (active)
same,growth inhibition,[6]; at 1.2 µM,41%
same,growth inhibition,[6]; at 3.7 µM,69%
same,growth inhibition,[6]; [17],30%
same,growth inhibition,[6]; at 11.0 µM,94% (active)
same,growth inhibition,[6]; at 33.0 µM,98% (active)
same,growth inhibition,[6]; [18],97% (active)
same,growth inhibition,[6]; at 50.0 µM,90% (active)
same,growth inhibition,[6]; at 100.0 µM,98% (active)
same,growth inhibition,[7]; at 1.2 µM,-2%
same,growth inhibition,[7]; at 3.7 µM,42%
same,growth inhibition,[7]; [17],26%
same,growth inhibition,[7]; at 11.0 µM,76% (active)
same,growth inhibition,[7]; at 33.0 µM,98% (active)
same,growth inhibition,[7]; [18],98% (active)
same,growth inhibition,[7]; at 50.0 µM,91.7% (active)
same,growth inhibition,[7]; at 100.0 µM,98% (active)
same,growth inhibition,[8]; at 1.2 µM,-2%
same,growth inhibition,[8]; at 3.7 µM,36%
same,growth inhibition,[8]; at 11.0 µM,71% (active)
same,growth inhibition,[8]; at 33.0 µM,97% (active)
same,growth inhibition,[8]; at 100.0 µM,97% (active)
same,growth inhibition,[9]; [17],-4%
same,growth inhibition,[9]; [18],46%
same,growth inhibition,[9]; at 50.0 µM,92.7% (active)
same,growth inhibition,[10]; at 1.2 µM,3%
same,growth inhibition,[10]; at 3.7 µM,5%
same,growth inhibition,[10]; at 11.0 µM,42%
same,growth inhibition,[10]; at 33.0 µM,97% (active)
same,growth inhibition,[10]; at 100.0 µM,97% (active)
same,growth inhibition,[11]; [17],15%
same,growth inhibition,[11]; [18],97% (active)
same,growth inhibition,[11]; at 50.0 µM,90.2% (active)
same,growth inhibition,[12]; at 1.2 µM,-28%
same,growth inhibition,[12]; at 3.7 µM,13%
same,growth inhibition,[12]; [17],89% (active)
same,growth inhibition,[12]; at 11.0 µM,91% (active)
same,growth inhibition,[12]; at 33.0 µM,97% (active)
same,growth inhibition,[12]; [18],96% (active)
same,growth inhibition,[12]; at 50.0 µM,92.2% (active)
same,growth inhibition,[12]; at 100.0 µM,97% (active)
same,growth inhibition,[13]; at 1.2 µM,1%
same,growth inhibition,[13]; at 3.7 µM,8%
same,growth inhibition,[13]; at 11.0 µM,47%
same,growth inhibition,[13]; at 33.0 µM,97% (active)
same,growth inhibition,[13]; at 100.0 µM,97% (active)
same,growth inhibition,[14]; at 1.2 µM,17%
same,growth inhibition,[14]; at 3.7 µM,48%
same,growth inhibition,[14]; at 11.0 µM,94% (active)
same,growth inhibition,[14]; at 33.0 µM,98% (active)
same,growth inhibition,[14]; at 100.0 µM,97% (active)
same,growth inhibition,[15]; at 1.2 µM,30%
same,growth inhibition,[15]; at 3.7 µM,54%
same,growth inhibition,[15]; at 11.0 µM,97% (active)
same,growth inhibition,[15]; at 33.0 µM,100% (active)
same,growth inhibition,[15]; at 100.0 µM,99% (active)
same,growth inhibition,[1]; [17],73% (active)
same,growth inhibition,[1]; [18],97% (active)
same,growth inhibition,[1]; at 50.0 µM,89.2% (active)
same,growth inhibition,[2]; at 1.2 µM,7%
same,growth inhibition,[2]; at 3.7 µM,23%
same,growth inhibition,[2]; at 11.0 µM,79% (active)
same,growth inhibition,[2]; at 33.0 µM,98% (active)
same,growth inhibition,[2]; at 100.0 µM,98% (active)
